Data on 40 compounds can be found in PubChem BioAssay (NCI).

About 83,000 compounds went through this panel and 20% of them were active in at least one assay; those are over-represented in the sample as a whole.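 Single-concentration screen, 48 h exposure, 96-well plates. Endpoint: percent growth. Below 10 = active.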 A number with no mark means an inactive call. The source made the active and inactive calls.

The assay has as its system HCC-2998 colon. In words: NCI-60 one-dose screen, 48 h (100 = growth as untreated, 0 = no growth, -100 = all killed). The settings on record: 10 µM unless noted. How it is done: Growth inhibition of the HCC-2998 human tumor cell line is measured as a screen for anti-cancer activity. Cells are grown in 96 well plates and exposed to the test compound for 48 hours. Compounds are tested at a single concentration, which is 10^-5 M for most compounds. The reported endpoint is percent growth (GI% or GIPRCNT), where numbers from 0 - 100% represent growth inhibition, and numbers from -100% - 0 represent cell death. For example, a value of 40 represents 60% growth inhibition. A value of 0 means no net growth occurred over the course of the experiment. A value of -40 indicates 40% of cells at the beginning of the experiment died by the end of the experiment. A value of -100 means all cells are dead at the end of the experiment.
NCI-60 Human Tumor Cell Lines Screen was performed using the standard one-dose NCI protocol, which is described in more detail at https://dtp.cancer.gov/discovery_development/nci-60/default.htm.
Compounds with GIPRCNT values below 10 were considered active. Activity score was based on GIPRCNT using the following formula: […]
Score is 0 for GIPRCNT values of 100 or above, 50 for GIPRCNT values of 0, and 100 for GIPRCNT values of -100.
Consider `CC(=O)Oc1c(Cl)cccc1-c1ccccc1`, for which the growth was 102%. In the case of `CCCC(=O)c1cccs1`, the growth was 99.8%.

As for `Oc1ccc(N=Cc2ccc(OCc3ccccc3)cc2)cc1`, the growth is 112%. As to `COc1ccc2c(ccc[n+]2C)c1`, the growth was 104%. `CCCCCC/C=C\CCCCCCCCCc1cc(O)cc(OC)c1O`: the growth is 35.7%. With `CNc1ccccc1C(=O)N/N=C/C=C/c1ccccc1`, the growth was 42.2%. On to `O=C(NCc1ccco1)Nc1cccc2c(NC(=O)NCc3ccco3)cccc12`, for which the growth is 74.5% [100 µM].

`CCC(=O)C1C(=O)c2ccccc2C1=O`: the growth is 106%.

With `CC(C)C(=O)OCCOc1ccc(C(C)(C)C)cc1`, the growth was 111%.

As to `CCCCCCCCCCCCSC1=C(Cl)C(=O)C(OC)=C(OC)C1=O`, the growth is 4.65% (active). As to `COC(=O)c1cccc([N+](=O)[O-])c1`, the growth was 99.7%.

For `Cc1ccc(S(=O)(=O)NC(=O)NCCSSCCNC(=O)NS(=O)(=O)c2ccc(C)cc2)cc1`, the growth was 108%. Under `Clc1ncnc2nc[nH]c12` stands 89.6%.

For `N#C/C(=C\NC(=S)N=Nc1c(O)[nH]c2ccccc12)c1nc2ccccc2s1`, the growth was 113%.

With `O=C(OCC1CCCO1)c1ccc([N+](=O)[O-])cc1` (stereo not given), the growth was 117%. The figure for `CCCCc1ccc2nc(NC(=O)OC)[nH]c2c1` is -43.3% (active); for `C=C1CC2(OC1=O)C(=O)N(C)c1ccc(I)cc12` (stereo not given) it is -89.3% (active). The figure for `CCOC(=O)/C(C)=C\c1ccc(OC)c(OC)c1` is 103%; for `CC(=O)c1cc(O)ccc1O` it is 98.9%. Under `O=C(c1ccc(Cl)cc1)N1CCCCC1` stands 107%; under `NNc1ncnc2nc[nH]c12`, 78%; under `N#Cc1ccc2nc[nH]c2c1`, 110%. Consider `O=Cc1ccc(O)c(O)c1`, for which the growth was 93.3%. For the compound `CC(CC(CCC(=O)O)(c1ccccc1)c1ccccc1)N(C)C` (stereo not given), the growth was 106%. With `O=C1NCC2CCCC1C2` (stereo not given), the growth was 93.1%. For the compound `O=C(NCCc1ccccc1)/C(=C\c1ccc(Cl)cc1Cl)NC(=O)c1ccccc1`, the growth was 113%. As to `C=CCC(OC(C)=O)c1ccc(C(C)C)cc1` (stereo not given), the growth was 103%. On to `O=Cc1ccc(F)cc1`, for which the growth is 104%. Take `Nc1cc2ccccc2c(O)c1O`: the growth was 113%. On to `Cc1cccnc1NC1OC(=O)c2ccccc21` (stereo not given), for which the growth is 106%. Under `Cc1ccc2nc(-c3ccc(N=Cc4ccccc4O)cc3)sc2c1` stands -12.3% (active).

In the case of `Cc1ccnc(Nc2nc3ccccc3[nH]2)n1`, the growth was 112%.

As to `Cc1[nH]nc(C(N)=O)c1[N+](=O)[O-]`, the growth was 106%. Turning to `S=C=Nc1ccc2ccccc2c1`, the growth was 95.7%. With `C=CCNC(=S)N/C=C(/C(=O)c1ccccc1)c1ccccc1`, the growth was 105%. As to `C=C1SC(=Nc2c(C)cccc2C)N(c2nc(Cl)nc(Cl)n2)C12CCCCC2`, the growth was 111%. Take `O=C(Nc1ccccc1)c1ccco1`: the growth was 84%. As for `CCOC(=O)c1ccc(NC(C)=O)o1`, the growth is 115%. Consider `Cc1cccc(C)c1NC(=S)/N=C\c1c(O)[nH]c(=O)[nH]c1=O`, for which the growth was 102%.

As to `C=C1C(=O)C2CCC1C2` (stereo not given), the growth is 97%.
